9 molecules from PubChem BioAssay can be followed below.

The nature of assay [1]: growth inhibition of DIPG glioma cells, dose response, cell-based, JHH-DIPG-1, MIPE4.0, CellTiter-Glo, qHTS (AID 1347062; cut-off not given, nearly all actives have AC50 up to about 27 µM;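 on AC50: cells exposed to compound for two days before readout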). Conditions: JHH-DIPG-1 viability, CellTiter-Glo ATP luminescence. Background: ATP-based viability assays read luminescence as a measure of living cells.
A short description of assay [2]: growth inhibition of DIPG glioma cells, dose response, cell-based, SU-DIPG-IV, MIPE4.0, CellTiter-Glo, qHTS (AID 1347063).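 Further: compound exposure lasted 48 hours before the viability readout.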 Conditions: SU-DIPG-IV viability, CellTiter-Glo ATP luminescence.
Assay [3] in a line: growth inhibition of DIPG glioma cells, dose response, cell-based, SU-DIPG-XIII, MIPE5.0, CellTiter-Glo, qHTS (AID 1347064; cut-off not given, nearly all actives have AC50 up to about 23 µM;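 on AC50: cells exposed to compound for 48 hours before the viability read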). Conditions: SU-DIPG-XIII viability, CellTiter-Glo ATP luminescence.
The nature of assay [4]: SU-DIPG-VI glioma cell viability, MIPE4.0 library, CellTiter-Glo luminescence, qHTS (AID 1347066).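 Further: cells exposed to compound for 48 hours before readout.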 Conditions: CellTiter-Glo ATP luminescence.
A short description of assay [5]: JHH-DIPG-1 glioma cell viability, MIPE5.0 library, CellTiter-Glo luminescence, qHTS (AID 1347067; cut-off not given, nearly all actives have AC50 up to about 26 µM;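 further: cells exposed to compound for 48 hours before readout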). The settings on record: JHH-DIPG-1 glioma viability, CellTiter-Glo ATP luminescence.
Assay [6] can be described thus: SU-DIPG-XXV glioma cell viability, MIPE5.0 library, qHTS (AID 1347068; cut-off not given, nearly all actives have IC50 up to about 30 µM).
Assay [7] is described as follows: growth inhibition of DIPG glioma cells, dose response, cell-based, SU-DIPG-XIII, MIPE4.0, CellTiter-Glo, qHTS (AID 1347061; cut-off not given, nearly all actives have AC50 up to about 37 µM;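 further: cells exposed to compound for 48 hours before readout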). Conditions: SU-DIPG-XIII viability, CellTiter-Glo ATP luminescence.
The nature of assay [8]: sensitizers of A549 cells to miR-34 induction, primary screen, imaging, A549 dox-inducible miR-34, nuclei and caspase counts (AID 1347080;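 active means compounds whose cell count with miR-34 switched on is under 0.7 times the count with it off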). Conditions: A549 miR-34 inducible, Hoechst nuclei count, 48 h.
Assay [9] in a line: viability loss in pontine glioma line – cell-based, SU-DIPG-XXV, MIPE5.0, CellTiter-Glo, qHTS, dose response (AID 1347065; cut-off not given, nearly all actives have AC50 up to about 26 µM;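 further: cells exposed to compound for 48 hours before ATP readout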). The settings on record: CellTiter-Glo ATP luminescence.
A short description of assay [10]: survival rescue of mitochondrial mutant cells in low glucose, primary screen, MELAS cybrids, Rieske KO mouse fibroblasts, CellTiter-Glo (AID 1508586;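 active means mean z-score across replicates of 1.96 or higher in either the MELAS or the Rieske mutant cell line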;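 further: z relative to plate mean and SD of compound and empty wells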).
[11] abbreviates: stronger effect = lower value, cell number ratio, induced over uninduced.
The mark [12] stands for this setting: measured here: relative caspase fold change +Dox/-Dox.
[13] abbreviates: measured here: total cells with miR-34 induction, stronger effect = lower value.
Where [14] appears, read: measured here: total cells without miR-34 induction.

SMILES strings stand for the structures. Inconclusive results are not listed. Activity calls are given as the source filed them. Unless noted, cut-off not given; nearly all actives show AC50 up to about 30 µM.

As usually defined, the AC50 is the concentration at which the activity in the assay is half-maximal.

On to `C[C@H](NC(=O)[C@@H](O)c1cc(F)cc(F)c1)C(=O)N[C@@H]1C(=O)N(C)c2ccccc2-c2ccccc21`, for which the call in [1], in [2], in [3], in assay [4], in [5] and in assay [6] was inactive.
In the case of `C=C1[C@H](n2cnc3c(=O)[nH]c(N)nc32)C[C@H](O)[C@H]1CO`, the result in [7] and in [4] was inactive.
For the molecule `CCn1c(=O)c2c(nc(/C=C/c3ccc(OC)c(OC)c3)n2C)n(CC)c1=O`, the outcome in assay [1], in [2], in assay [3], in [4], in [5] and in assay [6] was inactive.
`Cc1cn2c(-c3cn[nH]c3)cnc2c(Nc2ccc(C(=O)N3CCNCC3)cc2F)n1`: the concentration at half-maximal activity (AC50) is 23.5 µM (active) in [7] and 18.7 µM (active) in [4].
For `COC(=O)C1=CO[C@@H](O)[C@@H]2C(CO)=CC[C@H]12`, the molecule was classed as inactive in assay [7]. Besides, the results for the fold change in assay [8] (setting [11]) and in [8] (setting [12]) were 1 (inactive) and 0.878, respectively. Moreover, the cell count in assay [8] (setting [13]) and in assay [8] (setting [14]) was 10100 throughout.
With `NC(CO)(CO)CCc1ccc(Sc2cccc(OCc3ccccc3)c2)cc1Cl`, the AC50 in [1] was 11.8 µM (active); in [2], 11.8 µM (active); in assay [3] it was 8.33 µM (active); in assay [9] it was 9.34 µM (active); in assay [4], 18.7 µM (active); in assay [5] it was 9.34 µM (active).
On to `Cc1cn2cc(C(=O)N(C)CCO)cc(N[C@@H]3CCOc4cccc(C)c43)c2n1`, for which the molecule was classed as inactive in assay [1], in assay [2], in assay [3], in [4], in assay [5] and in [6].
As for `Cc1noc(-c2ccc(CSCCC(=O)O)cc2)c1NC(=O)OC(C)c1ccccc1Cl` (configuration not stated), the outcome in [1], in assay [2], in [3], in assay [9], in assay [4] and in assay [5] was inactive. Besides, the molecule was called inactive in assay [6]. Also, the fold change in assay [8] (setting [11]) is 0.888 (inactive); in assay [8] (setting [12]), 1.07. Besides, the cell count in [8] (setting [13]) was found to be 6620; in [8] (setting [14]) it was 7460. Further, the z-score is -0.439 (inactive) in assay [10] (MELAS cybrid survival, CellTiter-Glo 48 h, stronger effect = higher value) and 0.718 in [10] (Rieske KO mouse fibroblast survival, CellTiter-Glo 72 h).
As for `COc1ccc(C[C@@H](C)[C@@H](C)Cc2ccc(OC)c(OC)c2)cc1OC`, the AC50 in assay [1] was 1.18 µM (active).
